From PubChem BioAssay
Vif-APOBEC3F blk: inhibitors of Vif-A3F interaction; HeLa A3F-eYFP + Vif (tagged APOBEC3F with the HIV-1 protein that degrades it), YFP fluorescence increase; Potency, µM (top dose mostly 46.1 µM), inactives show top-dose activity, negative = active; actives 0.2% (n = 390,000); AID 602313; further: potency means the concentration at half of the fitted maximal effect; % of control where 0% means no effect; nearly all actives have a fitted effect of over 65% in size
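HeLa cells stably expressing Vif plus C-terminally eYFP-tagged A3F were seeded, incubated overnight at 37 deg C, dosed with compound, incubated overnight again at 37 deg C. Yellow fluorescence (Ex 488/Em 500-530) reported blocked Vif-mediated A3F-eYFP degradation.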
SW480 rereplic: induces DNA re-replication in SW480 colon adenocarcinoma cells. Potency, µM (highest dose often 46.1 µM), without a hit: at the highest dose re-replication activation, most hits filed as activators. SW480 DNA re-replication, Hoechst DNA content imaging, 48 h. AID 624297. actives 1.8% (n = 340,000); further: potency means the concentration at half of the fitted maximal effect; % of control where 0% means no effect; nearly all actives have a fitted effect of over 55% in size
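SW480 cells exposed to compounds for 48 hr at 37 C, 5% CO2, then Hoechst-stained 40 min. Nuclear DNA content imaged by fluorescence scanning (405 nm excitation, 500-530 nm emission); re-replication scored as increased high-intensity nuclei.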
Vif-A3G inh: inhibitors of Vif-APOBEC3G interaction; actives 0.076% (n = 410,000); Potency, µM (top dose mostly 46.1 µM), inactives show top-dose activity, negative = active, actives largely listed as inhibitors; HeLa A3G-eYFP + Vif (tagged APOBEC3G with the HIV-1 protein that degrades it), YFP fluorescence, overnight; further: potency means the concentration at half of the fitted maximal effect; on the % scale 0 is the no-effect control and ±100 the full control effect; nearly all actives have a fitted effect of over 60% in size
Target sequence (Q9HC16 whole entry, looked up): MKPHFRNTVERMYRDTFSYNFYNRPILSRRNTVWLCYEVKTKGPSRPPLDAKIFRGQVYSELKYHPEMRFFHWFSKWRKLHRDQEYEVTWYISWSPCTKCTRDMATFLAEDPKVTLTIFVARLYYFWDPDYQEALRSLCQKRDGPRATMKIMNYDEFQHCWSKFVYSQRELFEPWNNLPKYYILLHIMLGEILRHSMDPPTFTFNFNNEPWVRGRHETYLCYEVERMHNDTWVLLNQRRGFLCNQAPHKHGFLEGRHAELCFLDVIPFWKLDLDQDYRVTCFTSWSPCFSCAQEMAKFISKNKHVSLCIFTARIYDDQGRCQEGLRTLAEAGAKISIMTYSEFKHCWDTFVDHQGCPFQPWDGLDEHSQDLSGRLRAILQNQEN
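HeLa cells stably expressing Vif and C-terminally eYFP-tagged A3G, seeded overnight at 37 deg C, then exposed to compound by pintool overnight at 37 deg C. Rise in yellow fluorescence (Ex 488/Em 500-530, Acumen) marks blocked Vif-driven A3G degradation.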
MCF10A rereplic: inducers of DNA re-replication in MCF 10A breast cells | Potency, µM (top dose mostly 46.1 µM), for the others: at the top dose activity, positive = re-replication, usual class: activators | actives 2.9% (n = 350,000) | MCF 10A DNA re-replication, Hoechst nuclear intensity, 48 h; further: potency means the concentration at half of the fitted maximal effect; % of control where 0% means no effect; nearly all actives have a fitted effect of over 50% in size
IL-1B inflam inh: inhibitors of inflammasome signaling (IL-1 beta secretion); THP-1 LPS/ATP IL-1B secretion, AlphaLISA, 16 h; stronger effect = lower value; activity change, % at 57.5 µM; actives 4.7% (n = 360,000); AID 743279; in the data active means activity change below about -50%; inconclusive means mostly about -30% to -49%; further: on the % scale 0 is the no-effect control and ±100 the full control effect
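THP-1 cells pretreated 1 hr with compounds (up to 57.5 uM final), then stimulated with LPS (250 ng/mL final) plus ATP (1.25 mM final); secreted IL-1B measured by AlphaLISA after 16 hr, decreased signal indicating inhibition.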
Giardia kill: kills Giardia lamblia; Giardia lamblia trophozoite viability; activity change, % at 7.66 µM, hits read low; actives 0.15% (n = 340,000); in the data active means activity change below about -80%; inconclusive means between about -30% and that limit;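 further: parasites exposed to compound for two days anaerobically before the ATP read; on the % scale 0 is the no-effect control and ±100 the full control effect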
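Giardia trophozoites, 100 cells per well, were exposed to compounds for 48 hrs at 37 deg C under anaerobic conditions; viability was then read as ATP content by bioluminescence after 15-30 min at room temperature.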
Starred values were filed as active, the others as inactive; ? = inconclusive; / = no result given; [ ] = another dose, or the depositor's remark. Compounds with a hit are over-represented: about 6.9% of the library has one in this group of screens. Unless noted, the call rests on the fitted dose curve; in most records, active means well fitted curve in the direction sought with a large enough effect; inconclusive means small, poorly fitted or top-dose-only effect, or another doubt; inactive means no such curve, though single readings can be large; an effect the other way counts as inactive or inconclusive.

SMILES	Vif-APOBEC3F blk	SW480 rereplic	Vif-A3G inh	MCF10A rereplic	IL-1B inflam inh	Giardia kill
O=C(CN1C(=O)/C(=C/c2ccccc2)SC1=S)N1CCN(CCc2ccccn2)CC1	-2%	?	0%	5.8µM*	8	5
COc1cc2ccccc2cc1C(=O)OCC(=O)N1CCOCC1	0%	-6%	2%	-1%	-14	4
CC(C)C(=O)Nc1cccc(C(=O)Nc2nnc(C(F)(F)F)s2)c1	-1%	/	1%	/	/	/
Cc1nn(-c2ccccc2)c(Cl)c1C(=O)NCCCCNC(=O)c1c(C)nn(-c2ccccc2)c1Cl	-7%	2%	-1%	7%	-14	-16
COc1ccc(Nc2nc(N)nc(CSc3nc4ccccc4s3)n2)cc1	3%	/	-7%	/	/	/
Cc1cccnc1C(c1ccc(F)cc1)N(C)C(=O)C1CCN(CCOc2ccc(Cl)cc2Cl)CC1 (stereo not given)	/	/	-18%	/	-56*	/
COC(=O)c1cn(C(=O)c2ccc(OC)cc2)c2ccccc12	0%	2.3µM*	?	5.8µM*	8	4
CC(C)c1ccc(/C=N/NC(=O)c2cccc(Cl)c2)cc1	5%	?	?	5.8µM*	-15	3
O=C(CSc1nc2c([nH]c3ccccc32)c(=O)n1-c1ccccc1)NCc1ccc(F)cc1	0%	/	5%	/	/	/
CCc1ccc(N2C(=O)N(CC(=O)C(C)(C)C)c3ccccc3S2(=O)=O)cc1	0%	/	-1%	/	/	/
CCc1cccc(C)c1NC(=S)NCCc1c(C)[nH]c2ccc(C)cc12	2%	?	-11%	10µM*	53	-14
O=C(CCNS(=O)(=O)c1ccc(Br)s1)Nc1ccc(Br)cc1	-4%	/	1%	/	/	/
COc1ccc(Nc2nnc(SCC(=O)NC(=O)Nc3ccc4c(c3)OCCO4)s2)cc1	?	10µM*	?	13µM*	71	-16
COc1ccc(C2CC(=O)c3cc(-c4nc(-c5cccc([N+](=O)[O-])c5)cs4)c(=O)n(-c4ccccc4C)c3C2)cc1 (stereo not given)	3%	/	-2%	/	/	/
Cc1[nH][nH]c(=O)c1C(c1ccc(-c2ccc(F)cc2)o1)c1c(C)[nH][nH]c1=O	11%	-8%	-27%	?	?	-8
Brc1cc2c(cc1Cn1c(-c3cncs3)nc3ccccc31)OCO2	-1%	10%	1%	10%	-16	3
CC(C)(C)c1ccccc1OCCOCCNCc1ccccc1	?	7%	-8%	?	-57*	5
Cc1cc2c(nc1C)CCCN2C[C@@H](C)O/N=C1/[C@H]2CCn3c(=O)n(-c4ccccc4)c(=O)n3[C@H]2[C@H](O)[C@@H]2O[C@H]12	8%	?	0%	?	-54*	1
C=CCOC(=O)C1=C(C)NC(SCC(=O)Nc2ccc(C)c(Cl)c2)=C(C#N)C1c1ccco1 (stereo not given)	-8%	11µM*	-8%	11µM*	-3	-11
COc1cccc(Nc2nnc(SCC(=O)Nc3sccc3C(N)=O)s2)c1	-3%	-13%	-6%	?	-4	-8
O=C(c1ccc(CS(=O)(=O)c2c(Cl)cccc2Cl)o1)N1CCN(c2ccccc2)CC1	2%	/	-3%	/	/	/
COc1ccccc1C(=O)Nc1ccccc1SCc1cc(=O)c2ccccc2[nH]1	0%	/	1%	/	/	/
Cc1cccc(C(=O)Oc2c(Br)cc(Br)cc2/C=N/NC(=O)c2ccncc2)c1	12%	2%	0%	1%	11	12
Cc1ccc(C)c2sc(N3CCN(C(=O)c4ccc([N+](=O)[O-])o4)CC3)nc12	-3%	?	-5%	9.2µM*	-103*	-15
CCN(CC)c1ccc(C(=O)Nc2cccc(F)c2)cc1	-6%	13µM*	?	?	0	-9
SMILES	Vif-APOBEC3F blk	SW480 rereplic	Vif-A3G inh	MCF10A rereplic	IL-1B inflam inh	Giardia kill
O=[N+]([O-])c1ccc(N/N=C/c2cn(-c3ccccc3)nc2-c2ccccc2)cc1	-6%	10µM*	-1%	1.6µM*	1	1
COc1ccc(-n2c(=O)c3c(c4cc(OC)ccc4n3C)n(Cc3ccc(F)cc3Cl)c2=O)cc1	-11%	/	3%	/	/	/
Cc1cccc(Cn2cccc2CNS(=O)(=O)c2ccccc2F)c1	-5%	/	-9%	/	/	/
O=C(CCN1C(=O)/C(=C/c2ccc(F)cc2)SC1=S)NC1C=CS(=O)(=O)C1 (stereo not given)	-1%	27%	2%	?	?	-17
CCc1cc(=O)oc2cc(C)cc(OC(C)C(=O)NC3CCN(Cc4ccccc4)CC3)c12 (stereo not given)	-5%	1%	4%	-6%	-63*	22
CC(C)c1ccc(CNc2ccc([N+](=O)[O-])cn2)cc1	-5%	-10%	-14%	?	?	-20
COC(=O)[C@]12CCCCC=C1N(Cc1cccc3ccccc13)C(=O)[C@H](CC(=O)NCCCCc1ccccc1)C2	/	/	/	/	-64*	/
Cc1ccc(C(=O)NC(C)C2CC3CCC2C3)cc1 (stereo not given)	-3%	-11%	0%	?	11	2
O=C(Nc1cccc(S(=O)(=O)NCc2ccco2)c1)c1cc(-c2ccccc2)nc2ccccc12	9%	28%	-20%	?	-88*	1
CCc1c(C)nc(SCC(=O)c2cccs2)c(C#N)c1C	?	-2%	13µM*	11%	-99*	1
Cc1cc(C)n(C(=O)CNC(=O)c2cccc(Br)c2)n1	4%	-12%	-9%	1%	19	12
Cc1ccc(/C=C/C(=O)c2ccccc(=O)c2O)c(C)c1	-17%	?	-23%	?	-104*	9
COc1ccc(N2CCN(C(=O)c3c(C)oc4ncn(CC(C)C)c(=O)c34)CC2)cc1	-8%	/	-2%	/	/	/
COc1ccc(Cn2c(C3CC3)nc3ccc(NC(C)=O)cc3c2=O)cc1	-10%	-2%	5%	-4%	-18	20
Cc1cccc(N2C(=O)CSC23C(=O)N(CC(=O)NCc2ccccc2Cl)c2ccccc23)c1 (stereo not given)	0%	/	-1%	/	/	/
COc1ccc(NS(=O)(=O)c2ccc(N3CCCC3=O)cc2)cn1	7%	21µM*	?	10µM*	34	31
CC(=O)NC1=CC(=O)c2nonc2C1=O	/	/	-11%	/	/	3
CCOC(=O)c1cc2c(ccc3nc(C)c(C)c32)[nH]c1C	-11%	8.2µM*	-4%	15µM*	0	-23
CC(=O)N(Cc1ccc(Br)cc1)c1ccccc1C(=O)O	-7%	2.6µM*	1%	-2%	25	5
Cc1cc(NC(=O)/C=C/c2ccco2)ccc1NC(=O)c1ccccc1	-3%	11%	-5%	17%	-24	-24
COc1ccc(NC(=O)CCc2nnc3n(CC(C)C)c(=O)c4ccccc4n23)cc1	2%	/	-1%	/	/	/
COc1cc2c3nnc(-c4ccccc4)c-3cn(Cc3ccc(F)cc3)c2cc1OC	?	18µM*	?	?	-192*	-8
